Results from ChEMBL document CHEMBL1961873, “Compounds: GSK PKIS; Assays: Nanosyn kinase panel” (2012).

Experiments:
[1] = biological target: T1, Muscle, skeletal receptor tyrosine-protein kinase (Homo sapiens) (UniProt O15146); details: at 1 µM;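 further: reported value is the mean percent inhibition of MuSK kinase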
T1 sequence (whole entry): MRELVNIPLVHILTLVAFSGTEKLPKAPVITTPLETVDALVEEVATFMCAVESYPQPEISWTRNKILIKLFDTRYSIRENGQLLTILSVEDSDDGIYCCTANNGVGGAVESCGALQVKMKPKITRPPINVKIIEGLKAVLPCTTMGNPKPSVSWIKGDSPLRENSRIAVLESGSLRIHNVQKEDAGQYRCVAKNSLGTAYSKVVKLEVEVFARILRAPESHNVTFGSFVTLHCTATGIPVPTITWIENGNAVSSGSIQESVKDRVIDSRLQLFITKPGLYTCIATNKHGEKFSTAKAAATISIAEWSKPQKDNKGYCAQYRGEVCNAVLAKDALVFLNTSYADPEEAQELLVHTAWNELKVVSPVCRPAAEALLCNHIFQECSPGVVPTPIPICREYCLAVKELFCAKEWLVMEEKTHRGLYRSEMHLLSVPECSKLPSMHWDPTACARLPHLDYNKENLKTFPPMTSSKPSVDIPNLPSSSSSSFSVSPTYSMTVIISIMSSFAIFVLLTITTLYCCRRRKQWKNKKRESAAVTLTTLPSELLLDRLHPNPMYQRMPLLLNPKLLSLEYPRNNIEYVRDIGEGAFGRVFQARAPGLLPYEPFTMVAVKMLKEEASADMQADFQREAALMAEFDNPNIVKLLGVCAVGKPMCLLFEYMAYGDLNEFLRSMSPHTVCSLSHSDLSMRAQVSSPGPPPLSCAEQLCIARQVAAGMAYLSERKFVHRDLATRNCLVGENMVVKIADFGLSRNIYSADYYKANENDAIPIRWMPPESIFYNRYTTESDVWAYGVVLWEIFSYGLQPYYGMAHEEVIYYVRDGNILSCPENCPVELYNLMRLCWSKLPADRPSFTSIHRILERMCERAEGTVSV

[2] = biological target: Platelet-derived growth factor receptor alpha (Homo sapiens) (UniProt P16234); details: at 0.1 µM
[3] = biological target: Platelet-derived growth factor receptor alpha (Homo sapiens) (UniProt P16234); details: at 1 µM
[4] = test system: Platelet-derived growth factor receptor alpha (Homo sapiens), P16234 [D842V]; details: at 0.1 µM
[5] = test system: Platelet-derived growth factor receptor alpha (Homo sapiens), P16234 [D842V]; details: at 1 µM
[6] = test system: Platelet-derived growth factor receptor alpha (Homo sapiens), P16234 [T674I]; details: at 0.1 µM
[7] = test system: Platelet-derived growth factor receptor alpha (Homo sapiens), P16234 [T674I]; details: at 1 µM
[8] = test system: Platelet-derived growth factor receptor alpha (Homo sapiens), P16234 [V561D]; details: at 0.1 µM
[9] = test system: Platelet-derived growth factor receptor alpha (Homo sapiens), P16234 [V561D]; details: at 1 µM
[10] = biological target: Platelet-derived growth factor receptor beta (Homo sapiens) (UniProt P09619); details: at 0.1 µM;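 further: reported value is the mean percent inhibition of the kinase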
Chain of Platelet-derived growth factor receptor beta (Homo sapiens) (P09619 whole entry): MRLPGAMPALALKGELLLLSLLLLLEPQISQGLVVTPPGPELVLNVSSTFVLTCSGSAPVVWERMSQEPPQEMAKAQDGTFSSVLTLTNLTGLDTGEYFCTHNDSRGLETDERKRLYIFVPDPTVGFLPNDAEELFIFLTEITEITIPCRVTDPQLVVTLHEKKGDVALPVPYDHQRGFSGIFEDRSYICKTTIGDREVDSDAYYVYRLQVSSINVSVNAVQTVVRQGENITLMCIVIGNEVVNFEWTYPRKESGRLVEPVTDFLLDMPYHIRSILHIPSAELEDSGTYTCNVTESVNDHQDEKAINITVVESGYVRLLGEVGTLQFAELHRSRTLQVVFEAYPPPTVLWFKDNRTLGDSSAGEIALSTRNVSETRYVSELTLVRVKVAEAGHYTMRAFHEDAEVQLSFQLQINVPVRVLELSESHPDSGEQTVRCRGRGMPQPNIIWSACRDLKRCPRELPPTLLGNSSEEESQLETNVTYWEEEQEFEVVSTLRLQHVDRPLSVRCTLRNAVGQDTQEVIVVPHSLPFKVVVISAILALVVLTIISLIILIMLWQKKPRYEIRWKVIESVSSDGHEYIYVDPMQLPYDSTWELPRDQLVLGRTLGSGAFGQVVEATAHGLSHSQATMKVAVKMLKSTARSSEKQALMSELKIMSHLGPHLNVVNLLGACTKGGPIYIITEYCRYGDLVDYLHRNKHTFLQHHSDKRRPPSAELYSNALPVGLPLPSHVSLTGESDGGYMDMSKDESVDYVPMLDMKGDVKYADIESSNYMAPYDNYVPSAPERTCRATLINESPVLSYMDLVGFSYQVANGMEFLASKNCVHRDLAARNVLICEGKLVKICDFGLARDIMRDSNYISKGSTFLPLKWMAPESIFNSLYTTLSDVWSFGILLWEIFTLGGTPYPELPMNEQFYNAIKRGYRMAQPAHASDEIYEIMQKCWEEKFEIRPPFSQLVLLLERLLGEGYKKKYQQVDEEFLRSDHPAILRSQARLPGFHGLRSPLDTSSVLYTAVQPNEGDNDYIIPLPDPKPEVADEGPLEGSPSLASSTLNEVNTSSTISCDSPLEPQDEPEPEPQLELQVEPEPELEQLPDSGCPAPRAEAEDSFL

Chain of Platelet-derived growth factor receptor alpha (Homo sapiens), P16234 [T674I] (P16234 whole entry T674I): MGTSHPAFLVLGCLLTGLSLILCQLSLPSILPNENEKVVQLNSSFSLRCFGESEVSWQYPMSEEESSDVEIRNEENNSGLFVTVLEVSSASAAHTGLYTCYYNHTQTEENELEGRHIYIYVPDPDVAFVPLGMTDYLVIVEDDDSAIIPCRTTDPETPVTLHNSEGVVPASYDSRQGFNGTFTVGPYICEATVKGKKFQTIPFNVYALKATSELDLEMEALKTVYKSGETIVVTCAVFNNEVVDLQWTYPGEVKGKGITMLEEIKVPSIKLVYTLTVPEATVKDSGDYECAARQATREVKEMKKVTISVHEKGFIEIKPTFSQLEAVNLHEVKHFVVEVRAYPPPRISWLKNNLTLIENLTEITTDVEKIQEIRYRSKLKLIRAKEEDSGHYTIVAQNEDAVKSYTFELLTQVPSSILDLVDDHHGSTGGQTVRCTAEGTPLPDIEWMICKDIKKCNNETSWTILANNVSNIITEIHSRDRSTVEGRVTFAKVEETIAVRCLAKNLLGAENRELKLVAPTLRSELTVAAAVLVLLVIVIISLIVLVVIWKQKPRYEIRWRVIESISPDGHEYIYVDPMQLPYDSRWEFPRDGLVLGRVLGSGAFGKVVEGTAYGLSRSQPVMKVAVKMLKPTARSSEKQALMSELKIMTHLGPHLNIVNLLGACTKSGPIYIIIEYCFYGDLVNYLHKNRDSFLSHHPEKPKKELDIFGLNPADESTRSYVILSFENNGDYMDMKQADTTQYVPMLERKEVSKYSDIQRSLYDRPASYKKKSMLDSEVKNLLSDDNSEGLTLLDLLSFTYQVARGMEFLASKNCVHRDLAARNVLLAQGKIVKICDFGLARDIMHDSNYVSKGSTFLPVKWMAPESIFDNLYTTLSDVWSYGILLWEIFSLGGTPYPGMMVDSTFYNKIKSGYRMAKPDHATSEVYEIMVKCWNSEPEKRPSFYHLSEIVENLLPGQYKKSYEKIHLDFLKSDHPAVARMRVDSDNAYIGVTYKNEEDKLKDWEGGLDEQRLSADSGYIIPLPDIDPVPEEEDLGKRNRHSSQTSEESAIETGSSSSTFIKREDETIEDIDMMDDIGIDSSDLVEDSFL
Chain of Platelet-derived growth factor receptor alpha (Homo sapiens), P16234 [D842V] (P16234 whole entry D842V): as the sequence (P16234 whole entry T674I) above, with I674T, D842V counted along it
Chain of Platelet-derived growth factor receptor alpha (Homo sapiens), P16234 [V561D] (P16234 whole entry V561D): as the sequence (P16234 whole entry T674I) above, with V561D, I674T counted along it
Chain of Platelet-derived growth factor receptor alpha (Homo sapiens) (P16234 whole entry): as the sequence (P16234 whole entry T674I) above, with I674T counted along it

| SMILES | inhibition [1] | inhibition [2] | inhibition [3] | inhibition [4] | inhibition [5] | inhibition [6] | inhibition [7] | inhibition [8] | inhibition [9] | inhibition [10] |
| --- | --- | --- | --- | --- | --- | --- | --- | --- | --- | --- |
| COc1cc2ncn(-c3cc(OCc4cccs4)c(C(N)=O)s3)c2cc1OC | 12.1% | 36% | 77.6% | 19.4% | 72.8% | 7.11% | 57.7% | 24.7% | 72.9% | 31.2% |
| CCc1nccc2c1nc(-c1nonc1N)n2CC | 0.59% | 5.23% | 11.5% | 2.48% | 9.06% | 2.57% | 0.49% | 0.72% | 6.72% | 2.42% |
| COc1cc(N2CCN(C(C)C)CC2)ccc1Nc1nc(Nc2ccc(F)cc2C(=O)NC[C@@H](O)CO)c2cc[nH]c2n1 | 3.79% | 6.23% | 14.1% | 1.85% | 5.49% | 6.54% | 9.18% | 4.51% | 4.42% | 1.36% |
| COc1cccc(-n2cnc3c(N/N=C/c4ccncc4)ncnc32)c1 | 17.1% | 17.9% | 53.6% | 4.61% | 45.6% | 2.14% | 18.3% | 10.3% | 51% | 13.2% |
| C[C@@H](Oc1cc(-n2cnc3ccc(OC4CCN(C)CC4)cc32)sc1C(N)=O)c1ccccc1Cl | 40.8% | 29.3% | 69% | 10.5% | 53.6% | 8.48% | 58% | 14.5% | 65% | 26.3% |
| CS(=O)(=O)CCNCc1cc(-c2cc3c(Nc4ccc(OCc5cccc(F)c5)c(Cl)c4)ncnc3s2)cs1 | 8.6% | 9.29% | 13.6% | 2.14% | 4.9% | 8.52% | 11.1% | 4.52% | 5.56% | 4.84% |
| COc1cc(Nc2ncc3c(C)nc(-c4cccc(C(F)(F)F)c4)n3n2)cc(OC)c1OC | 19% | 13% | 25.8% | 2.68% | 13.1% | 7.3% | 8.12% | 5.66% | 14.6% | 10.3% |
| N#Cc1ccc(Oc2nccc(-c3c(-c4ccc(F)cc4)ncn3C3CCNCC3)n2)cc1 | 0.9% | 4.83% | 10.1% | 3.33% | 4.12% | 3.29% | 8.12% | 3.7% | 3.69% | 2.5% |
| COc1cc2ncn(-c3cc(OCc4ccccc4C(F)(F)F)c(C(C)=O)s3)c2cc1OC | 3.03% | 10.4% | 31.8% | 3.21% | 13.8% | 5.42% | 13.4% | 3.99% | 19.7% | 8.96% |
| C#Cc1cccc(Nc2ncnc3ccc(OCCCCNCCS(C)(=O)=O)cc23)c1 | 2.93% | 16.4% | 30.4% | 6.83% | 11.5% | 8.07% | 25.4% | 5.37% | 10.6% | 9.53% |
| COc1cc(C)c(N(C)C(=O)CN(C)C)cc1Nc1nc(Nc2cccc(F)c2C(N)=O)c2cc[nH]c2n1 | 3.08% | 4.02% | 7.22% | 0.9% | 0.89% | 1.14% | -0.57% | -2.16% | 2.56% | 0.52% |
| O=C(NCC1CC1)c1ccc(-c2cccc(C(=O)NC3CC3)c2)cc1 | 7.49% | 8.93% | 6.92% | -0.01% | -0.59% | 4.42% | 0.5% | -0.78% | 2.85% | 9.04% |
| CCc1cccc(CC)c1/C=C/c1cncc(C(=O)NC)c1 | 0.76% | 9.56% | 7.82% | 0.6% | 1.22% | 2.23% | 2.91% | -0.14% | 3.75% | 7.91% |
| NS(=O)(=O)c1ccc(N/N=C2\C(=O)Nc3ccc(-c4cnco4)cc32)cc1 | 18.5% | 13.9% | 49.8% | 6.86% | 40.8% | 1.96% | 13.9% | 8.44% | 46.8% | 12.1% |
| Fc1ccc(-c2ncn(C3CCNCC3)c2-c2ccnc(Oc3ccc(F)c(F)c3)n2)cc1 | 4.68% | 11% | 14.7% | 2.91% | 3.42% | 1.08% | 7.95% | 2.26% | 5.74% | 5.46% |
| CN(c1ccc(NC(=O)Nc2c(Cl)cccc2Cl)cc1)c1ccnc(Nc2cccc(CS(C)(=O)=O)c2)n1 | 89.9% | 69.3% | 86.6% | 6.78% | 28.6% | 72.1% | 97.5% | 78.7% | 91.2% | 52.4% |
| CCc1ccc(Oc2nccc(-c3c(-c4ccc(F)cc4)ncn3C3CCNCC3)n2)cc1 | 6.47% | 2.2% | 10.4% | 1.14% | 3.96% | 4.41% | 8.8% | 2.14% | 4.49% | 1.82% |

| SMILES | inhibition [1] | inhibition [2] | inhibition [3] | inhibition [4] | inhibition [5] | inhibition [6] | inhibition [7] | inhibition [8] | inhibition [9] | inhibition [10] |
| --- | --- | --- | --- | --- | --- | --- | --- | --- | --- | --- |
| O=C(Nc1n[nH]c2nc(-c3ccco3)ccc12)C1CC1 | 7.97% | 6.36% | 10.6% | 3.54% | 6.18% | 4.27% | 6.36% | 3.66% | 7.73% | 1.45% |
| COc1ccc2cc(-c3c(-c4ccncc4)nc(-c4ccc(S(C)(=O)=O)cc4C)n3C)ccc2c1 | 6.38% | 7.63% | 23.6% | 2.7% | 12.3% | 7.17% | 10.1% | 8.36% | 15.3% | 2.38% |
| COc1ccc2ncn(-c3cc(O[C@H](C)c4ccccc4Cl)c(C(N)=O)s3)c2c1 | 15% | 10.4% | 23.1% | 2.8% | 11.8% | 0.85% | 9.98% | 4.37% | 16.6% | 5.46% |
| C/C(Nc1ccc(S(N)(=O)=O)cc1)=C1/C(=O)Nc2ccccc21 | 30.9% | 13.8% | 53.2% | 4.56% | 33.6% | 34.4% | 95.7% | 25% | 62% | 9.96% |
| O=C(Nc1n[nH]c2cc(-c3ccccc3)ccc12)C1CC1 | 4.91% | 8.78% | 20.4% | 2.33% | 8.97% | 4.04% | 9.67% | 4.85% | 19.4% | 6.45% |
| c1ccc(-c2n[nH]cc2-c2ccnc(-c3ccc(OCCN4CCOCC4)cc3)c2)nc1 | 9.04% | 20.1% | 58.7% | 18.6% | 71% | 5.25% | -0.97% | 11.7% | 55.5% | 16.2% |
| CN(C)CCCNc1nccc(-c2c(-c3ccc(F)cc3)nn3cc(C(F)(F)F)ccc23)n1 | 12.5% | 12.9% | 18.6% | 3.3% | 4.77% | 9.27% | 4.87% | 0.27% | 5.89% | 6.34% |
| Fc1ccc(-c2c(-c3ccncc3)nc3n2CCS3)cc1 | 1.19% | 4.27% | 11.9% | 1.59% | 3.82% | 3.55% | 3.84% | 2.1% | 2.96% | 1.36% |
| CNC(=O)c1cncc(/C=C/c2c(C)cccc2C)c1 | 5.15% | 8.57% | 34.4% | 0.09% | 4.23% | 0.35% | 1.37% | 21.3% | 48% | 7.03% |
| Fc1ccc(-c2ncn(C3CCNCC3)c2-c2ccnc(Oc3ccc(Oc4ccccc4)cc3)n2)cc1 | 8.37% | 3.69% | 9.58% | 0.69% | 1.95% | 2.85% | 6.65% | 2.74% | 3.75% | 2.57% |
| CCN(CC)Cc1ccc(Nc2nccc(-c3cnn4ncccc34)n2)cc1 | 30.5% | 17.5% | 55.5% | 10.1% | 51.1% | 6.93% | 34.9% | 18% | 64.2% | 29.1% |
| COc1cc(Nc2ncc3c(C)nc(-c4cccc(Oc5ccccc5)c4)n3n2)cc(OC)c1OC | 4.06% | 3.72% | 10.5% | 2.21% | 5.9% | 1.26% | 1.96% | 1.43% | 9.34% | 0.58% |
| Clc1ccc(CNc2nccc(-c3cnn4ncccc34)n2)cc1 | 3.54% | 4.87% | 15.4% | 0.87% | 4.84% | 0.55% | 2.46% | 1.98% | 7.98% | 3.92% |
| COc1cc(Nc2ncc(-c3ccccc3)o2)cc(OC)c1OC | 14.5% | 17.7% | 69.6% | 9.16% | 43% | 27.4% | 77.7% | 35.7% | 76.1% | 23% |
| COc1ccc(-c2ccc3c(NC(=O)C4CC4)n[nH]c3n2)cc1 | 3.83% | 3.05% | 12.2% | 1.56% | 5.35% | 3.4% | 7.13% | 4.3% | 9.71% | 1.45% |
| O=C(Nc1n[nH]c2nc(-c3ccc(O)cc3)c(Br)cc12)C1CC1 | 14% | 25.9% | 67.1% | 12.8% | 55.5% | 7.49% | 24.4% | 19.7% | 64.6% | 12% |
| O=C1Nc2ccc(I)cc2C1=Cc1cc(Br)c(O)c(Br)c1 | 6.35% | 2.96% | 9.37% | 2.93% | 3.36% | 2.82% | 5.91% | 3.34% | 7.24% | 0.08% |
